rCAG RNA binder = binders of r(CAG) RNA repeats, primary screen, biochemical, fluorescence | r(CAG) RNA repeat, TO-PRO-1 dye displacement fluorescence | inhibition, % at 3 µM | AID 651821, 2012 | 370,000 compounds, 1.3% hits;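 active means inhibition above the plate cutoff, the mean of all test compounds on that plate plus 3 SD, cut at about 35% in these data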;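 further: 0% = DMSO alone and 100% = 100 µM mitoxantrone as full dye displacement; higher means more dye released from RNA so lower well fluorescence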
KLK7 zymogen act = proKLK7 zymogen activators, primary screen, biochemical, fluorescence intensity; Kallikrein-7 (Homo sapiens), P49862; purified proKLK7, EDANS-DABCYL substrate fluorescence; 100% is mature enzyme control, 0% vehicle; activation, % at 7 µM; 370,000 compounds, 0.9% hits; AID 652039, 2013;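 active means activation above the mean of all tested compounds plus 3 SD, computed per campaign excluding outliers beyond control limits, cut at about 13% in these data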
ADAM10 inh = human ADAM10 inhibitors, primary screen, biochemical, QFRET, HTS | recombinant ADAM10, EDANS/DABCYL FRET peptide cleavage, 3 h | 370,000 compounds, 0.62% hits | Disintegrin and metalloproteinase domain-containing protein 10 (Homo sapiens), O14672 | inhibition, % at 7 µM;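 active means inhibition above a per-campaign cutoff equal to the mean of compounds falling between control-based bounds plus 3 SD, cut at about 20% in these data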;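 further: 0% = DMSO wells while the 100% control is not disclosed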
DSG3 Ab inh = inhibitors of pemphigus antibody binding to DSG3, primary screen, biochemical, bead-based, flow cytometry, scFv-GFP. binding (percent of control), % at 10 µM. AID 588358, 2011. Desmoglein-3 (Homo sapiens), P32926. 310,000 compounds, 0.48% hits. DSG3-coupled beads, scFv-anti-DSG3-GFP binding; stronger effect = lower value;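 active means binding more than 3 SD below its plate's average and above zero; inconclusive means below that plate limit but binding exactly zero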
MPTP block = mitochondrial permeability transition pore inhibitors, primary screen, biochemical, isolated mouse mitochondria, absorbance | Ca2+ swelling absorbance, 30 min | inhibition, % at 10 µM | 360,000 compounds, 1.4% hits | AID 602449, 2012;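 active means inhibition of 50% or more, scaled per plate between neutral and stimulator controls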;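 further: 0% = DMSO wells given calcium and 100% = 1 mM EGTA wells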
ADAM17 inh = ADAM17 inhibitors, primary screen, biochemical, QFRET | 370,000 compounds, 0.83% hits | inhibition, % at 6.95 µM | Disintegrin and metalloproteinase domain-containing protein 17 (Homo sapiens), P78536 | recombinant ADAM17, EDANS/DABCYL FRET peptide cleavage | AID 720648, 2013;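 active means inhibition above the mean of compounds lying between control limits plus 3 SD, set per campaign, cut at about 8.5% in these data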;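 further: 0% = DMSO-only wells as the low control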
Target sequence (P78536 215-824 limits assumed): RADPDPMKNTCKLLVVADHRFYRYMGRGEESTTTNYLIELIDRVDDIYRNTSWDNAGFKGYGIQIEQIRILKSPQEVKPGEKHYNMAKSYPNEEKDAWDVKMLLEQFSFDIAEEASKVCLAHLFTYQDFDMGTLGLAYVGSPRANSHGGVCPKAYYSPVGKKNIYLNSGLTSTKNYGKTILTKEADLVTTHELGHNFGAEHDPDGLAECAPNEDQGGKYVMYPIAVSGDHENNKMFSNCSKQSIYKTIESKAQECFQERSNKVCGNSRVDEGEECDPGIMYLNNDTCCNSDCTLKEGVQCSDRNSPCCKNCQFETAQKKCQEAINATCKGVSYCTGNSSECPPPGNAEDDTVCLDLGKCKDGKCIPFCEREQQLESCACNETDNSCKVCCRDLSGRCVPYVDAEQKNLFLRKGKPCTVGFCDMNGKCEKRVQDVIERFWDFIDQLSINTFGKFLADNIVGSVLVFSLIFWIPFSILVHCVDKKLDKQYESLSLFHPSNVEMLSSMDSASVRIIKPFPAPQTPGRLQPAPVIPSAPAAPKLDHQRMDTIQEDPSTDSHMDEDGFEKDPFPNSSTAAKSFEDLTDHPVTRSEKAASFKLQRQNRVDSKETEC
proKLK7 act conf = proKLK7 zymogen activators, confirmation, biochemical, fluorescence intensity, triplicate. shares compounds with KLK7 zymogen act. purified proKLK7, EDANS-DABCYL substrate fluorescence; scaled: vehicle 0, mature enzyme 100. activation, % at 7 µM. 3,200 compounds, 68% hits;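 active means activation, as change over the incubation, above the mean of all tested compounds plus 3 SD, cut at about 13% in these data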
EDANS interfere = EDANS-DABCYL substrate optical interference, artefact control for kallikrein-7 zymogen activator project, biochemical, fluorescence intensity, high throughput; no enzyme, 4 h; solvent 0%, active enzyme control 100%; shares compounds with KLK7 zymogen act; 3,200 compounds, 80% hits; activation, % at 7 µM;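 active means activation above the all-compound mean plus 3 SD, ignoring values outside control-based bounds, cut at about 4.8% in these data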;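 further: value is the 4 h activation minus the activation read at time zero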
K7 EDANS ctr = EDANS fluorescence interference in dose response, no enzyme. shares compounds with KLK7 zymogen act. EDANS-DABCYL peptide fluorescence interference. EC50, µM. 250 compounds, 20% hits;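 active means compounds that raise the fluorescence signal in this interference counterscreen, with EC50 at or below 10 µM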;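 further: intact quenched peptide substrate alone read at 355 nm excitation and 520 nm emission; signal is fluorescence gain from T0 to T4 after four hours at room temperature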
* = called active by the depositor; i = inactive; ? = inconclusive; . = not tested or not shown. Shown are actives, neighbours in structure and some others; about 4.7% of the full set was active somewhere.

SMILES	rCAG RNA binder	KLK7 zymogen act	ADAM10 inh	DSG3 Ab inh	MPTP block	ADAM17 inh	proKLK7 act conf	EDANS interfere	others
COc1ccc(CCNC(=O)Cn2nnc(-c3cccs3)n2)cc1OC	-6	-1	1	104	0	-1	.	.
Cc1cc(C)n(CCNC(=O)[C@@H](Cc2ccccc2)NC(=O)[C@H]2O[C@@H](n3ccc(=O)[nH]c3=O)[C@H](O)[C@@H]2O)n1	0	0	-14	.	.	-2	.	.
CN(C)/C=N/c1nc2nccc(-c3cccnc3)n2n1	2	13*	-307	82	-1	-77	65*	62*
CCCCn1c(SCC(=O)N(C)C2CCS(=O)(=O)C2)nc2cc(S(N)(=O)=O)ccc21 (centres undefined)	1	0	-1	87	4	-4	.	.
CCNC(=O)COC(=O)c1cc(-c2ccc(OC)cc2)nc2ccccc12	2	174*	-401	101	3	-136	208*	260*
O=c1c2cc(N3CCOCC3)ccc2[nH]c(=S)n1CC1CCCO1 (centres undefined)	1	32*	-120	106	0	-48	-16	4.7*
CCOC(=O)c1c(CN2CCN(CCO)CC2)n(-c2ccccc2)c2cc(Br)c(O)cc12	2	0	1	108	-2	-4	.	.
CCOC(=O)c1sc2nc3c(cc2c1N)C(=O)CC(C)(C)C3	-2	1	-7	85	1	-3	.	.
CC1=CC(c2ccccc2)n2nc(N3C(=O)CCC3=O)nc2N1 (centres undefined)	0	76*	i	103	-5	-485	112*	142*
CN(C)S(=O)(=O)c1cccc(-c2cn3cccnc3n2)c1	3	39*	i	97	1	i	57*	62*
C=CCN=C1NC(c2cccc(Cl)c2)C(C(=O)OC)=C(C)N1C (centres undefined)	2	0	-1	.	.	-3	.	.
COc1ccccc1N1C(=O)c2ccccc2NC1c1cc(OC)c(OC)c(OC)c1 (centres undefined)	-2	23*	i	95	0	-393	14*	15*
CCN1CCN(C(=O)c2cc(-c3ccco3)nc3ccccc23)CC1	5	84*	i	.	0	i	72*	72*
C[C@@H]1CN([C@@H](C)CO)C(=O)CCCn2cc(nn2)CO[C@H]1CN(C)C(=O)Nc1cccc(F)c1	-1	0	-14	.	.	-6	.	.
Cc1noc(C)c1C(=O)N1CCC1(C)C(=O)NS(=O)(=O)Cc1cccc(Cl)c1 (centres undefined)	2	0	5	.	0	2	.	.
COCCNC(=O)c1c(CS(=O)(=O)c2ccccc2)noc1C(=O)NCc1ccccc1	-2	0	7	95	-1	-2	.	.
O=C(CSC1CC(=O)N(CCc2ccccc2)C1=O)Nc1cccc(Cl)c1 (centres undefined)	3	0	5	110	6	3	.	.
CCCCCCC(=O)NC1CCCCN(Cc2ccccc2C)C1=O (centres undefined)	-2	1	1	.	.	2	.	.
Cc1ccc(OCC(=O)Nc2ccc3oc(=O)ccc3c2)c(C)c1	1	0	-16	100	1	-7	.	.
CN(C(=O)c1cc2c(=O)n3ccccc3nc2n1C)C1CCCCC1	-4	69*	i	.	1	i	74*	81*
CC(C)CC1C(=O)N(Cc2cn(CCC3OCCO3)nn2)CCS(=O)(=O)N1Cc1ccc(-c2ccncc2)cc1 (centres undefined)	1	0	5	103	-3	0	.	.
CSc1ncc(CN2CCc3c([nH]c4ccccc34)C2C(C)(C)C)cn1 (centres undefined)	-4	7	-62	99	0	-24	.	.
COCCCn1c(=S)[nH]c2ccc(N3CCOCC3)cc2c1=O	-6	58*	-235	84	6	-64	30*	49*
CCOC(=O)Cc1csc(NC(=O)c2ccc(NC(C)=O)cc2)n1	1	0	-8	107	0	-7	.	.
O=C(COc1ccccc1)N1CCN(c2ccc([N+](=O)[O-])c(N3CCCCC3)c2)CC1	-4	0	13	104	2	7	.	.
SMILES	rCAG RNA binder	KLK7 zymogen act	ADAM10 inh	DSG3 Ab inh	MPTP block	ADAM17 inh	proKLK7 act conf	EDANS interfere	others
CCOC(=O)C1CCN(c2nc(C)cc(C)c2C#N)CC1	-6	2	-149	101	-2	-57	.	.
Cc1ccc(Cc2nnc(SCC(=O)Nc3ccccc3Cl)[nH]c2=O)cc1	16	-1	-3	99	-1	-4	.	.
Cc1c(O)ccc2cc(S(=O)(=O)c3ccccc3)c(=O)oc12	2	45*	i	93	0	i	70*	73*
O=C1NC(c2ccc(Br)cc2)Nc2ccccc21 (centres undefined)	1	14*	i	92	-1	-256	21*	15*	K7 EDANS ctr=>70
O=c1[nH]cccc1-c1nc2ccccc2[nH]1	1	56*	i	98	0	i	66*	75*
CCCCCCn1c(=O)[nH]c2nc3cc(N)ccc3nc2c1=O	-37	14*	-6	.	.	2	19*	20*
Cc1cccn2c(=O)c3cc(C(=O)NCC4CCCO4)c(=N)n(C4CCCCC4)c3nc12 (centres undefined)	0	25*	i	116	0	i	-53	-59
Cc1c(Cc2ccccc2)c(=O)oc2c(CN(C)C)c(O)c(Cl)cc12	-3	48*	i	.	3	i	68*	67*
COc1ccc(OC)c(NC(=O)C2(C)CCN2Cc2ccc(SC)cc2)c1 (centres undefined)	1	0	-9	.	0	0	.	.
COc1ccc2oc(-c3ccco3)cc(=O)c2c1	2	57*	i	105	0	i	74*	71*
COc1ccccc1-c1c(C)oc2c(CN3CCCCC3C)c(O)ccc2c1=O (centres undefined)	2	53*	i	104	0	i	66*	69*

From PubChem BioAssay
